This passage reports Potency and max activation results from PubChem BioAssay (Tox21).

Records with an inconclusive call do not appear. Entries that show only a call come without a potency. Values without a mark were called inactive. The source made the active and inactive calls. Unless noted, calls follow the shape of the dose curve; as a rule, active = well fitted curve in the direction sought with a large enough effect; inconclusive = small, poorly fitted or top-dose-only effect, or another doubt; inactive = no such curve, though single readings can be large; an effect the other way counts as inactive or inconclusive.

System in one test: not listed separately
The experiment in a line: qHTS assay to identify small molecule phospholipidosis (PLD) inducers (AID 1259344). The note with it: HepG2 phospholipidosis, LipidTOX Red imaging, 24 h; series mostly up to 38.3 µM. Summed up: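 Image-based: LipidTOX Red pit count/intensity per well and per cell; HepG2, 24 h compound at 37 C, PFA fixation, Hoechst counterstain.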
`C[C@]12N[C@H](Cc3ccccc31)c1ccccc12`: the Potency entry is “inactive”.

Turning to `c1ccc(C2(c3ccccc3)CC2C2=NCCN2)cc1` (stereo unspecified), the Potency entry is “inactive”. The same measure, in the same setting: then `O=P(O)(O)C(Cl)(Cl)P(=O)(O)O`, with “inactive”.

The target of a further test is Nuclear receptor subfamily 1 group I member 2 (Rattus norvegicus) (UniProt Q9R1A7). Kind of test: Rat pregnane X receptor (rPXR) activation by small molecules, qHTS assay (AID 1346983; active = well fitted curve in the direction sought with a large enough effect in the repeat runs; an effect the other way counts as inactive or inconclusive; also: nearly all actives have a fitted effect of over 20% in size). The note with it: rPXR luciferase reporter cells, One-Glo luminescence, 24 h; max activation: hits give high values. The essentials: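 Cell-based rPXR activation assay: rPXR cells, 2,000 per well, rested 5hr at 37 C, then exposed to compounds in DMSO for 24 hr at 37 C. Luciferase activity read by One-Glo luminescence after 30 min at room temperature.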
Chain of Nuclear receptor subfamily 1 group I member 2 (Rattus norvegicus) (Q9R1A7 whole entry, looked up): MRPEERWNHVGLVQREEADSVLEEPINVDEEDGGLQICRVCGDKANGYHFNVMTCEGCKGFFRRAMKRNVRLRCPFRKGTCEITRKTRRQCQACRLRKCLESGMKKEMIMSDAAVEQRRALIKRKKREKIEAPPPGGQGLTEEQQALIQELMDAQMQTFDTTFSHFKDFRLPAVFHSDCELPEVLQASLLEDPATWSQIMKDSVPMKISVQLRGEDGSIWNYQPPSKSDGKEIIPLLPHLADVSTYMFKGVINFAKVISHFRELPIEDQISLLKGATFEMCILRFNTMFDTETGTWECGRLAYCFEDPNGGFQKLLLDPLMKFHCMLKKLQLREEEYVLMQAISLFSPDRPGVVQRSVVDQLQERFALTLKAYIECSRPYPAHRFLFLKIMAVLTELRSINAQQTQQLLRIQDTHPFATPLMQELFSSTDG
A general note: Quantitative high-throughput screening tests each substance at several concentrations.
Turning to `C[C@]12N[C@H](Cc3ccccc31)c1ccccc12`, the max activation is -5.86%. Same read-out and setting: then `c1ccc(C2(c3ccccc3)CC2C2=NCCN2)cc1` (stereo unspecified), with -1.58%. As for `CCCCCN(C)CCC(O)(P(=O)(O)O)P(=O)(O)O`, the max activation is -1.96%.
